Drawing on PubChem BioAssay (NCI), this text covers growth for eight compounds.

Among the test systems are NCI-H23 lung; NCI-H226 lung; NCI-H322M lung; NCI-H460 lung; HOP-92 NSCLC; NCI-H522 lung; A549/ATCC NSCLC; 786-0 renal; COLO 205 colon; DU-145 prostate; K-562 leukemia; MALME-3M melanoma; MDA-MB-231 breast; RXF 393 renal; SF-268 CNS; SF-295 CNS; SF-539 CNS; UACC-257 melanoma; M14 melanoma; HOP-62 NSCLC.
Holding throughout (experiment): NCI-60 one-dose screen, 48 h (100 = growth as untreated, 0 = no growth, -100 = all killed)
Holding throughout (conditions): 10 µM unless noted

This is part of a sample that, as a whole, favours compounds with a hit. Of some 83,000 tested, about 20% had one in any assay.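 Growth was measured after 48 h exposure to one concentration of compound in 96-well plates. Values under 10 count as active.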 Unmarked numbers belong to inactive results. The source made the active and inactive calls.

For `Cc1ccc2c(c1)/C(=C/C(=O)c1cc3ccccc3oc1=O)C(=O)N2`, the growth was 71.6% with NCI-H23 lung; 51.8% in the test with NCI-H226 lung; 101% in the test with NCI-H322M lung; 97% in the test on NCI-H460 lung; -4.43% (active) in the test with HOP-92 NSCLC; -94.4% (active) in the test with NCI-H522 lung. Besides, the growth in the test on A549/ATCC NSCLC was 89.5%; in the test on 786-0 renal, 74.7%; with COLO 205 colon, 30.4%; with DU-145 prostate it was 83.9%; in the test on K-562 leukemia, 6.62% (active); in the test with MALME-3M melanoma, -27.8% (active). Also, the growth was 65.1% with MDA-MB-231 breast; -41.2% (active) with RXF 393 renal; 84.4% with SF-268 CNS; 104% in the test on SF-295 CNS; 61.1% in the test on SF-539 CNS; 73.3% in the test on UACC-257 melanoma. Moreover, the growth in the test with M14 melanoma is 37%.

As to `O=C(CSc1nnc(-c2ccc(-c3nc4ccc(Cl)cc4[nH]3)cc2)o1)Nc1ccccc1`, the growth in the test with NCI-H23 lung was -41.5% (active); in the test with NCI-H226 lung, -23.7% (active); in the test on NCI-H322M lung it was 37.6%; in the test on HOP-62 NSCLC, -27.1% (active); with NCI-H460 lung it was -48.7% (active); in the test on HOP-92 NSCLC, 2.36% (active). In addition, the growth in the test on 786-0 renal was -59% (active); with COLO 205 colon it was 75.9%; in the test on DU-145 prostate, 6.69% (active); in the test with K-562 leukemia it was 12.3%; in the test on MALME-3M melanoma it was 2.32% (active); with MDA-MB-231 breast, -52% (active). Further, the growth in the test on RXF 393 renal is -40.6% (active); in the test with SF-268 CNS, 49.1%; with SF-295 CNS, 75.7%; in the test on SF-539 CNS it was -92.8% (active); with UACC-257 melanoma, 47.7%; with M14 melanoma it was 4.09% (active).

With `O=C(N/N=C/c1ccc(Cl)cc1)c1ccc(OCc2nc3ccc(Cl)cc3[nH]2)cc1`, the growth in the test on NCI-H23 lung was 4.91% (active); in the test on NCI-H226 lung it was 77.4%; in the test on NCI-H322M lung, 71.3%; in the test with NCI-H460 lung, -82.3% (active); in the test on HOP-92 NSCLC, 19.6%; with NCI-H522 lung, 7.51% (active). In addition, the growth in the test with A549/ATCC NSCLC is -60.1% (active); in the test on 786-0 renal it was -63.1% (active); in the test with COLO 205 colon, 4.04% (active); in the test with DU-145 prostate, -36.1% (active); with K-562 leukemia, 14.6%; in the test with MALME-3M melanoma, 37.5%. Besides, the growth in the test on MDA-MB-231 breast is 6.26% (active); in the test on RXF 393 renal, -10% (active); in the test on SF-268 CNS, 82.1%; in the test with SF-295 CNS, 13.8%; in the test on SF-539 CNS it was 67.6%; in the test on UACC-257 melanoma, 24.8%. In the test on M14 melanoma, the growth is -14.1% (active).

Take `Cc1ccc2nc(SCc3ccccc3F)n(-c3ccccc3)c(=O)c2c1`: the growth is 93.9% in the test on NCI-H23 lung; 96.7% in the test on NCI-H226 lung; 97.1% in the test with NCI-H322M lung; 105% in the test with NCI-H460 lung; 82.1% in the test with HOP-92 NSCLC; 87.8% with NCI-H522 lung. In addition, the growth in the test with A549/ATCC NSCLC is 85.8%; with 786-0 renal it was 94.9%; with COLO 205 colon, 116%; in the test on DU-145 prostate it was 108%; in the test with K-562 leukemia, 83.8%; with MALME-3M melanoma, 118%. The growth was 76.1% with MDA-MB-231 breast; 104% in the test on RXF 393 renal; 113% in the test on SF-268 CNS; 89.5% in the test with SF-295 CNS; 99.5% in the test with SF-539 CNS; 106% with UACC-257 melanoma. Further, the growth in the test on M14 melanoma is 95.3%.

Regarding `Cc1ccc(/C=C/C(=O)c2ccc(S(=O)(=O)NCCNc3nc(N(C)C)nc(N4CCOCC4)n3)cc2)cc1`, the growth was 95% in the test on NCI-H23 lung; 91.7% in the test on NCI-H226 lung; 93.7% in the test on NCI-H322M lung; 103% in the test on NCI-H460 lung; 93.2% with HOP-92 NSCLC; 72.3% in the test on NCI-H522 lung. The growth in the test on A549/ATCC NSCLC was 80.4%; in the test on 786-0 renal, 73%; in the test with COLO 205 colon, 114%; in the test with DU-145 prostate, 95.3%; in the test with K-562 leukemia, 6.8% (active); with MALME-3M melanoma, 108%. Moreover, the growth in the test with MDA-MB-231 breast was 85%; with RXF 393 renal it was 85%; in the test on SF-268 CNS it was 79.6%; in the test with SF-295 CNS, 94.4%; with SF-539 CNS, 81.7%; in the test on UACC-257 melanoma, 85.7%. Besides, the growth in the test with M14 melanoma is 95.5%.

Regarding `Cc1cc(C(NC(=O)C2CC3(CC(Nc4cccc5c4C(=O)N(C4CCC(=O)NC4=O)C5=O)C3)C2)c2ccc3c(c2)OC(F)(F)O3)c(O)c2ncccc12` (stereo not given), the growth in the test with NCI-H23 lung was 6.24% (active); with NCI-H226 lung, -2.38% (active); in the test on NCI-H322M lung, 27.5%; in the test on NCI-H460 lung it was 1.76% (active); in the test on HOP-92 NSCLC it was -1.71% (active); in the test with NCI-H522 lung, 2.63% (active). Also, the growth in the test on A549/ATCC NSCLC is 9.67% (active); in the test with 786-0 renal it was -12.8% (active); with COLO 205 colon, 13.2%; in the test on DU-145 prostate, 17.2%; in the test with K-562 leukemia, 10.8%; in the test with MALME-3M melanoma, 9.46% (active). Moreover, the growth is 25.2% with MDA-MB-231 breast; 23% in the test on RXF 393 renal; 14.4% with SF-268 CNS; 8.11% (active) with SF-295 CNS; -24.9% (active) with SF-539 CNS; -11% (active) in the test with UACC-257 melanoma. The growth in the test on M14 melanoma is -30.4% (active).

As to `N/C(=N\c1nc2ccc([N+](=O)[O-])cc2s1)NC(=O)Nc1ccccc1Cl`, the growth in the test with NCI-H23 lung was 44.6%; with NCI-H226 lung, 23.7%; in the test with NCI-H322M lung it was 61.7%; in the test with NCI-H460 lung, 11.3%; in the test with HOP-92 NSCLC, 17.2%; in the test on A549/ATCC NSCLC, 9.92% (active). Also, the growth was -32% (active) in the test with 786-0 renal; 49.3% in the test with COLO 205 colon; 45.5% with DU-145 prostate; 13% in the test with K-562 leukemia; -17.1% (active) in the test on MALME-3M melanoma; 15% in the test on MDA-MB-231 breast. The growth in the test with RXF 393 renal is 25%; in the test on SF-268 CNS it was 56.1%; in the test with SF-295 CNS it was 58.5%; with SF-539 CNS, 11.1%; in the test with UACC-257 melanoma, 89.6%; with M14 melanoma, 62.8%.

Turning to `Cc1nn(-c2ccccc2)c2nc(C)n(C(=O)N/N=C/c3cccc([N+](=O)[O-])c3)c(=O)c12`, the growth in the test with NCI-H23 lung is 77.7%; in the test with NCI-H226 lung it was 105%; in the test on NCI-H322M lung, 91.7%; with NCI-H460 lung, 93.7%; in the test with HOP-92 NSCLC, 103%; in the test with NCI-H522 lung, 47.4%. The growth in the test on A549/ATCC NSCLC is 83.7%; with 786-0 renal, 108%; in the test on COLO 205 colon, 117%; in the test on DU-145 prostate it was 99.9%; with K-562 leukemia, 62%; in the test with MALME-3M melanoma it was -10.2% (active). Further, the growth with MDA-MB-231 breast was 94.7%; in the test with RXF 393 renal, 115%; in the test on SF-268 CNS, 101%; in the test with SF-295 CNS, 101%; in the test with SF-539 CNS it was 105%; in the test on UACC-257 melanoma, 78.4%. Besides, in the test on M14 melanoma, the growth is 80.4%.
